Eight molecules from PubChem BioAssay (EPA / NIEHS) can be followed below.

Molecules are shown by their SMILES. “And” between values parts separate entries of the source, which are not always exact repeats. Equal entries are not always repeated. Records with an inconclusive call do not appear. Where a structure was tested more than once in an assay, its records may differ in their call. The source made the active and inactive calls. How the source made its calls, unless noted: active means hit-call score of the fitted dose curve at least 0.9, where 1 is the maximum; inactive means score below 0.9.

Experiment [1] has as its target human RAR-related Orphan Receptor gamma (RORg), RORC (gene 6097) (UniProt P51449). In words: ATG_RORg_TRANS: Attagene TRANS-FACTORIAL HepG2 Assay for human RAR-related Orphan Receptor gamma (RORg) (AID 2283011; active means hit-call score of the fitted dose curve at least 0.9, where 1 is the maximum). The method, boiled down: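 Chimeric RORg-Gal4 transactivation in transfected HepG2; 24 h exposure; RT-PCR/capillary electrophoresis readout of reporter mRNA, DMSO baseline.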

For experiment [2], the target named is Retinoic acid receptor RXR-alpha (Homo sapiens) (UniProt P19793). The experiment is described as follows: ATG_RXRa_TRANS: Attagene TRANS-FACTORIAL HepG2 Assay for human Retinoid X Receptor alpha (RXRa) (AID 2283012; active means hit-call score of the fitted dose curve at least 0.9, where 1 is the maximum). An outline of the steps: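 Measures exogenous chimeric NR-GAL4 activity in transfected HepG2 liver cells after 24 h of dosing. Induced reporter mRNA was detected by RT-PCR with capillary electrophoresis, and gain of signal was analysed against DMSO.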

Experiment [3] addresses human Thyroid Receptor alpha (THRa1), THRA (gene 7067) (UniProt P10827). The experiment is described as follows: ATG_THRa1_TRANS: Attagene TRANS-FACTORIAL HepG2 Assay for human Thyroid Receptor alpha (THRa1) (AID 2283014; active means hit-call score of the fitted dose curve at least 0.9, where 1 is the maximum). An outline of the steps: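 Measured here is mRNA from a GAL4-UAS reporter in transfected HepG2 cells carrying a Gal4-fused receptor, 24 h post-dose. DMSO served as negative control and baseline.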

Read-out in experiment [4]: E-selectin (Homo sapiens) (UniProt P16581)
In words: BSK_3C_Eselectin: BioMAP Diversity Plus: 3C Assay for Eselectin Biomarker Activity (AID 2283015).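 On outcome: cell surface E-selectin protein quantified by ELISA 24 h after dosing.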 The note with it: primary human endothelial cells (HUVEC); actives raise or lower the signal. An outline of the steps: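 Endpoint derived by bidirectional fitting against DMSO vehicle; signal is ELISA-detected E-selectin from primary HUVEC at 24 h post-dosing, with parallel SRB staining (0.1% SRB, 560 nm) flagging cytotoxicity.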

Read-out in experiment [5]: Interleukin-1 alpha (IL1a), IL1A (gene 3552)
In words: BSK_BE3C_IL1a: BioMAP Diversity Plus: BE3C Assay for Interleukin-1 alpha (IL1a) Biomarker Activity (AID 2283016). As to conditions: primary human bronchial epithelial cells; actives raise or lower the signal. An outline of the steps: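 Signal from IL-1a ELISA, taken 24 h after chemical dosing of human bronchial epithelial cells, is compared with DMSO as baseline using bidirectional curve fitting.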

Read-out in experiment [6]: Monocyte Chemoattractant Protein-1 (MCP1), CCL2 (gene 6347)
The experiment is described as follows: BSK_3C_MCP1: BioMAP Diversity Plus: 3C Assay for Monocyte Chemoattractant Protein-1 (MCP1) Biomarker Activity (AID 2283017). The note with it: primary human endothelial cells (HUVEC); actives raise or lower the signal. An outline of the steps: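 Using human vascular primary endothelium, researchers measured MCP-1 by ELISA 24 h after treatment, with DMSO serving as negative control for bidirectional fitting.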

Read-out in experiment [7]: Monocyte Chemoattractant Protein-1 (MCP1), CCL2 (gene 6347)
In words: BSK_4H_MCP1: BioMAP Diversity Plus: 4H Assay for Monocyte Chemoattractant Protein-1 (MCP1) Biomarker Activity (AID 2283018). The note with it: primary human endothelial cells (HUVEC); actives raise or lower the signal. An outline of the steps: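 Endothelial cells from umbilical vein were treated with test chemical, then after 24 h MCP-1 levels were quantified by ELISA; endpoint values came from bidirectional fitting with DMSO as baseline of activity.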

Read-out in experiment [8]: Human Leukocyte Antigen - DR isotype (HLADR), HLA-DRA (gene 3122)
In words: BSK_3C_HLADR: BioMAP Diversity Plus: 3C Assay for Human Leukocyte Antigen - DR isotype (HLADR) Biomarker Activity (AID 2283019).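 On outcome: ELISA of cell-surface HLA-DR on HUVEC 24 h after dosing.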 The note with it: primary human endothelial cells (HUVEC); actives raise or lower the signal. The method, boiled down:
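Compound added to primary HUVEC cultures, 24 h incubation, then HLA-DR determined by ELISA; endpoint derived by bidirectional fitting relative to DMSO negative control.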

Read-out in experiment [9]: Interleukin-8 (IL8), CXCL8 (gene 3576)
The experiment is described as follows: BSK_3C_IL8: BioMAP Diversity Plus: 3C Assay for Interleukin-8 (IL8) Biomarker Activity (AID 2283020). As to conditions: primary human endothelial cells (HUVEC); actives raise or lower the signal. An outline of the steps: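 Endothelial primary cells of human umbilical vein origin are dosed with chemical; after 24 h the IL-8 biomarker is measured by ELISA, and concentration–response is fitted in both directions versus DMSO.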

Read-out in experiment [10]: Monokine induced gamma interferon (MIG), CXCL9 (gene 4283)
The experiment is described as follows: BSK_3C_MIG: BioMAP Diversity Plus: 3C Assay for Monokine induced gamma interferon (MIG) Biomarker Activity (AID 2283021).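 On AC50: MIG protein level measured by immunoassay in the treated endothelial cultures.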 The note with it: primary human endothelial cells (HUVEC); actives raise or lower the signal. The method, boiled down:
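Endothelial primary cells (human umbilical vein) are dosed with test chemical in the 3C system. MIG levels are measured by ELISA at 24 h and fitted in both directions relative to DMSO.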

The nature of experiment [11]: BSK_3C_SRB: Viability Assessment in the BioMAP Diversity Plus: 3C Assay (AID 2283023).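 Further: fitted both ways against DMSO so a hit may be signal rise or drop.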 The note with it: primary human endothelial cells (HUVEC). The method, boiled down: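 Overt cytotoxicity is gauged in parallel confluent HUVEC cultures by SRB total-protein staining at the time of biomarker measurement, 24 h after dosing. Gain or loss of signal is fitted versus DMSO.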

Read-out in experiment [12]: Matrix Metallopeptidase 1 (MMP1), MMP1 (gene 4312)
The experiment is described as follows: BSK_BE3C_MMP1: BioMAP Diversity Plus: BE3C Assay for Matrix Metallopeptidase 1 (MMP1) Biomarker Activity (AID 2283024). As to conditions: primary human bronchial epithelial cells; actives raise or lower the signal. The method, boiled down:
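MMP1 signal, measured by ELISA after a 24 h chemical exposure of human primary bronchial epithelial cells, is analysed with bidirectional fitting using DMSO as negative control.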

Experiment [13] can be described thus: BSK_3C_Vis: BioMAP Diversity Plus: 3C Assay for Morphology Visualization (AID 2283025).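 Further: fitted both ways so gain or loss versus DMSO counts.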 The note with it: primary human endothelial cells (HUVEC). An outline of the steps: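 Morphology read by light microscopy serves as a background control for the multiplexed 3C assay in human umbilical vein endothelial cells, taken 24 h after dosing, with DMSO as the negative control and bidirectional curve fitting.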

Read-out in experiment [14]: Pselectin, SELP (gene 6403)
In words: BSK_4H_Pselectin: BioMAP Diversity Plus: 4H Assay for Pselectin Biomarker Activity (AID 2283026). As to conditions: primary human endothelial cells (HUVEC); actives raise or lower the signal. The method, boiled down:
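Endothelial primary cells (human umbilical vein) are dosed, incubated 24 h, and assayed for surface P-selectin by ELISA; responses in either direction are fitted relative to the DMSO negative control.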

A short description of experiment [15]: BSK_BE3C_SRB: Viability Assessment in the BioMAP Diversity Plus: BE3C Assay (AID 2283028).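 On AC50: fitted both ways so AC50 may mark signal gain or loss versus DMSO.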 As to conditions: primary human bronchial epithelial cells. An outline of the steps: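 SRB total-protein staining (0.1%, after TCA fixation) of chemically dosed human bronchial epithelial primary cells at 24 h; DMSO serves as the negative control for bidirectional curve fitting.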

Read-out in experiment [16]: Thrombomodulin, THBD (gene 7056)
The experiment is described as follows: BSK_3C_Thrombomodulin: BioMAP Diversity Plus: 3C Assay for Thrombomodulin Biomarker Activity (AID 2283029). The note with it: primary human endothelial cells (HUVEC); actives raise or lower the signal. The method, boiled down:
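Endothelial cells from umbilical vein are dosed with test chemical and incubated 24 h. Thrombomodulin is then quantified by ELISA, with DMSO serving as negative control and activity baseline.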

Read-out in experiment [17]: Urokinase-type plasminogen activator receptor (uPAR), PLAUR (gene 5329)
The experiment is described as follows: BSK_4H_uPAR: BioMAP Diversity Plus: 4H Assay for Urokinase-type plasminogen activator receptor (uPAR) Biomarker Activity (AID 2283030). As to conditions: primary human endothelial cells (HUVEC); actives raise or lower the signal. The method, boiled down:
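Endpoint derived via bidirectional curve fitting against DMSO baseline; readout was ELISA detection of uPAR on umbilical vein endothelial cells at 24 h post-treatment, with SRB-stained parallel cultures assessing cytotoxicity.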

In experiment [18] the target is human Retinoid X Receptor beta (RXRb), RXRB (gene 6257) (UniProt P28702). In words: ATG_RXRb_TRANS: Attagene TRANS-FACTORIAL HepG2 Assay for human Retinoid X Receptor beta (RXRb) (AID 2283013; active means hit-call score of the fitted dose curve at least 0.9, where 1 is the maximum). An outline of the steps: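 Chimeric receptor-Gal4 activity was assessed in transiently transfected human HepG2 cells after 24 h exposure. Transcripts from GAL4-UAS reporters were quantified by fluorescent RT-PCR and capillary electrophoresis, with DMSO as negative control and baseline.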

Experiment [19] addresses human Vitamin D Receptor (VDR), VDR (gene 7421) (UniProt P11473). The experiment is described as follows: ATG_VDR_TRANS: Attagene TRANS-FACTORIAL HepG2 Assay for human Vitamin D Receptor (VDR) (AID 2283022; active means hit-call score of the fitted dose curve at least 0.9, where 1 is the maximum). The method, boiled down: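 Multiplexed TRANS reporter in HepG2; 24 h treatment; reporter mRNA by RT-PCR plus capillary electrophoresis; upregulation scored relative to DMSO.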

Sequence of Retinoic acid receptor RXR-alpha (Homo sapiens) (P19793 whole entry, looked up, the tested form may be a part): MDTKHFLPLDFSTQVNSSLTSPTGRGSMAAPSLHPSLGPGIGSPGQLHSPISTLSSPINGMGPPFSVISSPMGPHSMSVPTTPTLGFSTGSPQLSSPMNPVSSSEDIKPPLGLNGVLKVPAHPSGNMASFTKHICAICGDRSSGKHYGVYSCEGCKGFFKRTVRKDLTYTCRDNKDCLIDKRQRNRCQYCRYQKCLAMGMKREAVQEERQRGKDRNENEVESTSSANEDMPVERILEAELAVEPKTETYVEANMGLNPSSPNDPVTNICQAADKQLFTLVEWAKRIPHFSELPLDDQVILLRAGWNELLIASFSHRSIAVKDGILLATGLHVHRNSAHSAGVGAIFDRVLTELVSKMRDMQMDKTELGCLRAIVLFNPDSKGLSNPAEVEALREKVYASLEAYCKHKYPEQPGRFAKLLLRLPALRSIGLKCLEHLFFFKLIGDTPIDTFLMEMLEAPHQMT
Sequence of E-selectin (Homo sapiens) (P16581 whole entry, looked up): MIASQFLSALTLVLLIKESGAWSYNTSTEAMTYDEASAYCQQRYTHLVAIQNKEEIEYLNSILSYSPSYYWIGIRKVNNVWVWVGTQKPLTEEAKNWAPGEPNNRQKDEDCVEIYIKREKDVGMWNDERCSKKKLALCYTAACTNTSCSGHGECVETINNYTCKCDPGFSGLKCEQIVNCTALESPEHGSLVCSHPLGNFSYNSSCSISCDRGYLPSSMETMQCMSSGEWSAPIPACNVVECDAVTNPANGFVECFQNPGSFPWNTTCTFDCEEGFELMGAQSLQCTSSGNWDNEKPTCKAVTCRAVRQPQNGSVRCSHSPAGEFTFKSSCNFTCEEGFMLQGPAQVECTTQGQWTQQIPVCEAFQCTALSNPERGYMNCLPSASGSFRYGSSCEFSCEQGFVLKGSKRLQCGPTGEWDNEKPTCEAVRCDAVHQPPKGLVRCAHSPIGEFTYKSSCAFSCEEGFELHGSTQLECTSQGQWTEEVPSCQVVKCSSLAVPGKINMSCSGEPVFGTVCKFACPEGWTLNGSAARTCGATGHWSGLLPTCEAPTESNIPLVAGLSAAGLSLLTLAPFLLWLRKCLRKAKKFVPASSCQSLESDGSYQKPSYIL
Sequence of human Retinoid X Receptor beta (RXRb), RXRB (gene 6257) (P28702 whole entry, looked up, the tested form may be a part): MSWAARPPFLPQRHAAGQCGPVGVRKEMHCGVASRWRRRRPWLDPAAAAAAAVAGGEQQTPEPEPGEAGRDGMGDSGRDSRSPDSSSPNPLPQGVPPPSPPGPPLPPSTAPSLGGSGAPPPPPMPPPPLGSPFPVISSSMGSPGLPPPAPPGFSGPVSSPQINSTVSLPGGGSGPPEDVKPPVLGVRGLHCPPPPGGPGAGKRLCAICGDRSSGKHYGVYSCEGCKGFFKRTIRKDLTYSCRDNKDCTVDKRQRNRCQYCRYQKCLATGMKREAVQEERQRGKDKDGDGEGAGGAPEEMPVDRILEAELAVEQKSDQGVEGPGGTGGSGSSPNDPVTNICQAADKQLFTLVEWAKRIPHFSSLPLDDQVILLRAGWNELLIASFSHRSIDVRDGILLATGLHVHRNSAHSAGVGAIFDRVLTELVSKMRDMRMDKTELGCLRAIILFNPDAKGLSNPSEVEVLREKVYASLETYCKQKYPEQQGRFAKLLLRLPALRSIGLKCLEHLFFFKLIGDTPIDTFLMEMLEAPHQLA
Sequence of human Thyroid Receptor alpha (THRa1), THRA (gene 7067) (P10827 whole entry, looked up, the tested form may be a part): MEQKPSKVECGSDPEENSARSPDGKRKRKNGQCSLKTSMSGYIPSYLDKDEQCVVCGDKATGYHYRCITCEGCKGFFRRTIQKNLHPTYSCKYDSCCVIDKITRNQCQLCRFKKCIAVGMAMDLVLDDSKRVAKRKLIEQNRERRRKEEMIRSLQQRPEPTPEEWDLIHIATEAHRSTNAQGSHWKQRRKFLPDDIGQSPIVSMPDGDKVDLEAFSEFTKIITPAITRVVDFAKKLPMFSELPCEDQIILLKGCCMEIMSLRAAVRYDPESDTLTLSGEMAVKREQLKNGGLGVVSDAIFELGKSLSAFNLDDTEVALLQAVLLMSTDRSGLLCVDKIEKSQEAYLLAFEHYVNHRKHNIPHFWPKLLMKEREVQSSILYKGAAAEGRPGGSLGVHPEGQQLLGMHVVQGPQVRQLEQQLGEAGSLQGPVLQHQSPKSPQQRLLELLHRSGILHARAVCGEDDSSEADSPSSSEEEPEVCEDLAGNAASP
Sequence of human RAR-related Orphan Receptor gamma (RORg), RORC (gene 6097) (P51449 whole entry, looked up, the tested form may be a part): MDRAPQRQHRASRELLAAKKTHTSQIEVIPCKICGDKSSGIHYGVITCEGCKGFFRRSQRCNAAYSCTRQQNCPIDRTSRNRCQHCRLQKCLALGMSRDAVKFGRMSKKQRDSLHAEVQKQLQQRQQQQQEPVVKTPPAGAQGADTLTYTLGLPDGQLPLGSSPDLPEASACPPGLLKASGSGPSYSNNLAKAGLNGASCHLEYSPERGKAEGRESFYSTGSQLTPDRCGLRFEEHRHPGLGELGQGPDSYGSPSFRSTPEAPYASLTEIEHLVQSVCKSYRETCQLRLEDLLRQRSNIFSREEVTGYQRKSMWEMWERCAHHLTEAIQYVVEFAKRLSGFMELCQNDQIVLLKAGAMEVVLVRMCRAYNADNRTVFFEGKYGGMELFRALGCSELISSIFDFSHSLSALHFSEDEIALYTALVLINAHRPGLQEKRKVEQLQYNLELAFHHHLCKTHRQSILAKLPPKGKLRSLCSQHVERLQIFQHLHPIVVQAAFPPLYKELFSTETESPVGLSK
Sequence of human Vitamin D Receptor (VDR), VDR (gene 7421) (P11473 whole entry, looked up): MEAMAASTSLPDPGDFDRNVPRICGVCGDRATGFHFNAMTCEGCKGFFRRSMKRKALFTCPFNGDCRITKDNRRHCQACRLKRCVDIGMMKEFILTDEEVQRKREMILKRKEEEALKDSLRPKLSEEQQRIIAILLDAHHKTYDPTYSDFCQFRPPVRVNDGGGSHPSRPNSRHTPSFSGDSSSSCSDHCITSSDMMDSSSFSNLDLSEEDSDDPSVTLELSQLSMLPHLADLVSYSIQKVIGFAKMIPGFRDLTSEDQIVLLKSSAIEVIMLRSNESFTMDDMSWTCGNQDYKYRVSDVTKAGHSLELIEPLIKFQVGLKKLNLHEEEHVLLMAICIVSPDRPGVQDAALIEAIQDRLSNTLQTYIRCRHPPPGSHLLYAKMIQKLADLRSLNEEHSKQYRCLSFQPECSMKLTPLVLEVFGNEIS

Turning to `ClCCOCCOCCCl`, the molecule was called inactive in experiment [1], in experiment [2] and in [3].
Turning to `CC/C(=C(\c1ccccc1)c1ccc(OCCN(C)C)cc1)c1ccccc1`, the molecule was called inactive in experiment [1], in experiment [2], in experiment [3] and in experiment [16]. The half-maximal activity concentration (AC50) in experiment [4] was 11.7 µM (active) and 11.2 µM (active); in experiment [5], 13.2 µM (active) and 8.83 µM (active); in [6] it was 7.95 µM (active) and 8.84 µM (active); in [7], 11.5 µM (active) and 8.4 µM (active); in experiment [8] it was 9.16 µM (active) and 7.07 µM (active); in experiment [9], 8.78 µM (active) and 8.48 µM (active). For the same molecule, the concentration at half-maximal activity (AC50) in experiment [10] is 10.4 µM (active) and 9.73 µM (active); in experiment [11], 5.32 µM (active) and 6.55 µM (active); in experiment [12], 10.1 µM (active) and 12.3 µM (active); in [13], 4.76 µM (active) and 5.36 µM (active); in experiment [14], 7.7 µM (active) and 8.24 µM (active); in [15] it was 4.81 µM (active) and 5.24 µM (active). Further, the AC50 is 12.6 µM (active) in experiment [16]; 5.66 µM (active) and 7.14 µM (active) in experiment [17].
Consider `O=C(c1ccc(OCCN2CCCCC2)cc1)c1c(-c2ccc(O)cc2)sc2cc(O)ccc12`, for which the outcome in experiment [1], in experiment [2], in experiment [18], in [19] and in [16] was inactive. The AC50 in experiment [4] was 37.8 µM (active); in experiment [5] it was 31.2 µM (active); in experiment [6], 27.3 µM (active); in experiment [7] it was 22.1 µM (active); in [8] it was 17.4 µM (active); in [9] it was 20 µM (active). In addition, the AC50 in experiment [10] is 36.1 µM (active); in [11] it was 18.8 µM (active); in experiment [12], 32.2 µM (active); in experiment [13] it was 22.3 µM (active); in [14] it was 25.2 µM (active); in [15], 38.1 µM (active). Besides, the AC50 in experiment [17] is 25.3 µM (active).
Regarding `CC(=O)CC(=O)N(C)C`, the molecule was classed as inactive in experiment [1], in experiment [2] and in experiment [3].
Take `CCOC(=O)CC(C)C`: the molecule was classed as inactive in experiment [1], in experiment [2] and in experiment [3].
With `O=S1(=O)CC(Cl)(Cl)C(Cl)(Cl)C1`, the outcome in experiment [1], in experiment [2], in experiment [3] and in [16] was inactive. The concentration at half-maximal activity (AC50) in experiment [4] was 0.611 µM (active); in [5], 1.33 µM (active); in experiment [6] it was 0.961 µM (active); in [7] it was 0.537 µM (active); in [8], 0.327 µM (active); in experiment [9], 0.548 µM (active). Moreover, the AC50 in [10] is 1.34 µM (active); in experiment [11], 5.02 µM (active); in experiment [12], 2.15 µM (active); in experiment [13], 20 µM (active); in experiment [14], 0.194 µM (active); in [15], 1.18 µM (active). The AC50 in experiment [17] was 0.921 µM (active).
For the molecule `CCCO[Si](OCCC)(OCCC)OCCC`, the outcome in experiment [1], in [2], in experiment [18], in [4], in experiment [5] and in [6] was inactive. Also, the outcome in [7], in experiment [8], in experiment [9], in experiment [10], in [19] and in [11] was inactive. The outcome in [12], in [14], in [15], in experiment [16] and in experiment [17] was inactive.
On to `COc1ccc(C(C)=O)cc1`, for which the call in [1], in experiment [2] and in experiment [3] was inactive.

In general, AC50 refers to the midpoint of the concentration-response curve, whichever way the signal moves.
